The supplement of paper PMC4466140

B1: unnamed (peptide)
chain: PPIPIVPSSPAPPLP

These binders were tested against AgAbp1 (assay: SPOT peptide array binding signal intensity (averaged, normalized) (arbitrary units (background-subtracted, floor 0; scale differs between SH3 domains)); higher = stronger binding of the SH3 domain to the peptide).
In short: (§1)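 Four yeast species supplied the SH3 domains, which were expressed as GST fusions in E. coli BL21(DE3) and purified on glutathione Sepharose. Incubation with cellulose membranes carrying synthetic 15-mer peptides, cysteines exchanged for serines, ran overnight at 4°C at 10 μg/ml in TBS-based blocking buffer. Binding signal is reported as normalized, background-subtracted spot intensity averaged over replicates, in arbitrary units not shared between domains.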
B1 was tested, and the “SPOT peptide array binding signal intensity” value was ≤ 0.

What follows are binders tested against AgBbc1 in the same assay as above.
In short: as §1
With B1 the “SPOT peptide array binding signal intensity” value was ≤ 0.

The binders below were run against AgBem1-D1 in the same assay as above.
In short: as §1
For B1, the “SPOT peptide array binding signal intensity” value was ≤ 0.

Each binder was assayed against AgBzz1-D1 in the same assay as above.
In short: as §1
For B1, the “SPOT peptide array binding signal intensity” value was 28.

Each binder was assayed against AgBzz1-D2 in the same assay as above.
In short: as §1
With B1 the “SPOT peptide array binding signal intensity” value was ≤ 0.

These binders were tested against AgCyk3 in the same assay as above.
In short: as §1
In the case of B1, the “SPOT peptide array binding signal intensity” value is reported as ≤ 0.

What follows are binders tested against AgFus1 in the same assay as above.
In short: as §1
With B1 the “SPOT peptide array binding signal intensity” value was ≤ 0.

The binders below were run against AgHof1 in the same assay as above.
In short: as §1
For B1, the “SPOT peptide array binding signal intensity” value was ≤ 0.

Each binder was assayed against AgHse1 in the same assay as above.
In short: as §1
With B1 the “SPOT peptide array binding signal intensity” value was ≤ 0.

What follows are binders tested against AgLsb1 in the same assay as above.
In short: as §1
With B1 the “SPOT peptide array binding signal intensity” value was ≤ 0.

Each binder was assayed against AgLsb4 in the same assay as above.
In short: as §1
For B1, the “SPOT peptide array binding signal intensity” value was ≤ 0.

Each binder was assayed against AgMyo5 in the same assay as above.
In short: as §1
In the case of B1, the “SPOT peptide array binding signal intensity” value is reported as 2150.

These binders were tested against AgNbp2 in the same assay as above.
In short: as §1
With B1 the “SPOT peptide array binding signal intensity” value was ≤ 0.

Each binder was assayed against AgRvs167 in the same assay as above.
In short: as §1
For B1, the “SPOT peptide array binding signal intensity” value was ≤ 0.

The binders below were run against AgSho1 in the same assay as above.
In short: as §1
B1 was tested, and the “SPOT peptide array binding signal intensity” value was ≤ 0.

Each binder was assayed against AgSla1-D1-D2 in the same assay as above.
In short: as §1
B1 was tested, and the “SPOT peptide array binding signal intensity” value was ≤ 0.

Each binder was assayed against AgSla1-D3 in the same assay as above.
In short: as §1
B1 was tested, and the “SPOT peptide array binding signal intensity” value was ≤ 0.

These binders were tested against CaAbp1-D1 in the same assay as above.
In short: as §1
In the case of B1, the “SPOT peptide array binding signal intensity” value is reported as ≤ 0.

The binders below were run against CaAbp1-D2 in the same assay as above.
In short: as §1
In the case of B1, the “SPOT peptide array binding signal intensity” value is reported as ≤ 0.

The binders below were run against CaBbc1 in the same assay as above.
In short: as §1
B1 was tested, and the “SPOT peptide array binding signal intensity” value was 0.5.

Each binder was assayed against CaBem1-D1 in the same assay as above.
In short: as §1
With B1 the “SPOT peptide array binding signal intensity” value was ≤ 0.

What follows are binders tested against CaBzz1-D1 in the same assay as above.
In short: as §1
For B1, the “SPOT peptide array binding signal intensity” value was ≤ 0.

The binders below were run against CaBzz1-D2 in the same assay as above.
In short: as §1
For B1, the “SPOT peptide array binding signal intensity” value was ≤ 0.

These binders were tested against CaCyk3 in the same assay as above.
In short: as §1
In the case of B1, the “SPOT peptide array binding signal intensity” value is reported as ≤ 0.

The binders below were run against CaFus1 in the same assay as above.
In short: as §1
B1 was tested, and the “SPOT peptide array binding signal intensity” value was ≤ 0.

These binders were tested against CaHof1 in the same assay as above.
In short: as §1
B1 was tested, and the “SPOT peptide array binding signal intensity” value was ≤ 0.

These binders were tested against CaHse1 in the same assay as above.
In short: as §1
B1 was tested, and the “SPOT peptide array binding signal intensity” value was ≤ 0.

Each binder was assayed against CaLsb1 in the same assay as above.
In short: as §1
In the case of B1, the “SPOT peptide array binding signal intensity” value is reported as ≤ 0.

Each binder was assayed against CaLsb4 in the same assay as above.
In short: as §1
In the case of B1, the “SPOT peptide array binding signal intensity” value is reported as ≤ 0.

Each binder was assayed against CaMyo5 in the same assay as above.
In short: as §1
With B1 the “SPOT peptide array binding signal intensity” value was 833.
